The text below walks through data of PubChem BioAssay (NCATS).

Each structure is given as a SMILES string. A number with no mark means an inactive call. Inconclusive results are not listed. Calls of active or inactive are those of the source. Unless noted, calls follow the shape of the dose curve; as a rule, active = well fitted curve in either direction with a large enough effect (not every such curve was filed as active); inconclusive = small, poorly fitted or top-dose-only effect, or another doubt; inactive = flat fitted curve, though single readings scatter. Bounds are passed on as bounds.

The target of experiment [1] is Lysosomal acid glucosylceramidase (Homo sapiens) (UniProt P04062). Briefly: Glucocerebrosidase-p2 (AID 348; in the data active = potency below about 10 µM; also: potency is read from the fitted curve at half-maximal effect). Conditions: purified GBA, blue fluorogenic substrate, 40 min. Put shortly:
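Normal human glucocerebrosidase (0.2 nM) with blue fluorogenic substrate (80 uM final) in citrate/phosphate pH 5.9 with 10mM sodium taurocholate, 0.01% tween-20; 40 min RT, NaOH/glycine stop; fluorescence Ex 365/Em 440; AC50 from a titration from 0.6 nM upwards.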

Experiment [2] is described as follows: AP1 Signaling Pathway (AID 357).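 Also: ME-180 reporter cells stimulated with EGF at its EC50 level; % is scaled to controls: 0 for no effect and ±100 for the full control effect.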 Conditions: ME-180 AP-1-bla reporter, EGF-induced, beta-lactamase ratio, 5 h; at 7.69 µM (top of the series) unless noted. Put shortly:
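A ratiometric CCF4 readout (405 nm excitation; 460 and 530 nm emission) quantified AP-1-driven beta-lactamase in ME-180 cells after 5 h with compound and EC50 EGF; AC50 values were derived for activators and inhibitors.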

The target of experiment [3] is Cytochrome P450 1A2 (Homo sapiens) (UniProt P05177). Briefly: p450-cyp1a2 (AID 410; calls by dose curve; also: potency is read from the fitted curve at half-maximal effect;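 as to activity change, negative = inhibition: -100% = full effect of reference inhibitor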). The conditions noted are these: recombinant CYP1A2, luciferin-ME demethylation, luminescence; series mostly up to 11.4 µM. In a few lines: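 20nM CYP1A2, 100uM Luciferin-ME (=Km), 100mM KPO4; cpd 10 min RT; +NADPH regen, 60 min RT; stop/detect 20 min; luminescence. Normalized to furafylline 57 uM = full inhibition.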

Experiment [4] is described as follows: NFAT Signaling Pathway (AID 444).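 Also: carbachol stimulus at about its EC50 of 1 µM final; % is scaled to controls: 0 for no effect and ±100 for the full control effect.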 The conditions noted are these: Jurkat NFAT-bla M1, carbachol, beta-lactamase ratio, 5 h; at 7.69 µM (top of the series) unless noted. Put shortly: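 Jurkat cells carrying an NFAT-driven β-lactamase reporter and co-transfected muscarinic M1 receptor were treated with compound plus carbachol (1 uM final, an EC50 level) for 5 h at 37 °C. CCF4 loading followed for 1 h at RT; 460/530 nm ratio gave %activity.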

The nature of experiment [5]: Stat Signaling Pathway (AID 446).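 Also: ME-180 cervical cancer cells given 40 pM IL-6 alongside compound; SIE-controlled beta-lactamase reporter measured as 460/530 nm FRET emission ratio; % is scaled to controls: 0 for no effect and ±100 for the full control effect.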 The conditions noted are these: ME-180 (cervical carcinoma) SIE beta-lactamase reporter, IL-6 stimulated, 5 h; at 7.69 µM (top of the series) unless noted. In a few lines:
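FRET read-out (405 nm excitation, 460/530 nm emission) of a beta-lactamase reporter under a STAT-inducible element in ME-180 cervical carcinoma cells. Cells with compound receive 40 pM IL-6 for 5 h. Values are normalised to AC90 stimulation and AC90 JAK-inhibitor controls.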

In experiment [6] the target is Glucocorticoid receptor (Homo sapiens) (UniProt P04150). Briefly: GR-GFP Redistribution (AID 450;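 active = compounds whose dose series gives a full or clear partial fitted curve of increased nuclear translocation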; also: potency is read from the fitted curve at half-maximal effect). The conditions noted are these: U2OS GR-GFP nuclear translocation, laser cytometry, 2 h.
Experiment [7] has the same target. The experiment is described as follows: GR-EFC Redistribution (AID 451; calls by dose curve; also: potency is read from the fitted curve at half-maximal effect). The conditions noted are these: CHO-K1 GR-EFC translocation, beta-gal luminescence, 2 h. In a few lines: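 CHO-K1 cells stably expressing nuclear-localized β-gal enzyme acceptor and GR fused C-terminally to the enzyme donor fragment; ligand-driven nuclear translocation restores β-gal by complementation. Compounds titrated up to 46 uM final, 2 h at 37 °C; luminescence read.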

For experiment [8], the target named is Mitogen-activated protein kinase 10 (Mus musculus) (UniProt Q61831). Briefly: JNK3 AlphaScreen Assay (AID 530).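 Also: kinase came from lysate of stimulated human HepG2 cells; % is scaled to controls: 0 for no effect and ±100 for the full control effect.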 Conditions: JNK3 lysate, c-Jun phosphorylation; series mostly up to 11.4 µM. In a few lines: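 Biotinylated GST-cJun(1-79) served as substrate for JNK3 in HepG2 lysates stimulated with IL-1beta and TNF-alpha. ATP was 10 uM final, pH 7.6. Ser73 phosphorylation was quantified by AlphaScreen (680 nm excitation).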

For experiment [9], the target named is 3',5'-cyclic-AMP phosphodiesterase 4B (Homo sapiens) (UniProt Q07343). Briefly: qHTS Assay for Inhibitors of PDE-IV (AID 607; active = well fitted activation curve with a large enough effect in the main read-out, with a control signal flat, not every such curve was filed as active; also: % of control where 0% means no effect). Conditions: HEK293 ACTOne CNG channel cells, membrane potential fluorescence; series mostly up to 22.9 µM. In a few lines:
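Cell-based read-out of cAMP via a modified cyclic nucleotide-gated channel and membrane potential dye (535/590 nm) in HEK293 cells expressing PDE4 endogenously. Compounds tested up to 22.9 uM final; 100 uM RO 20-1724 reference.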
In general terms: Quantitative high-throughput screening tests each substance at several concentrations.

Experiment [10] addresses Cytochrome P450 2C9 (Homo sapiens) (UniProt P11712). The experiment is described as follows: qHTS Assay for Inhibitors and Substrates of Cytochrome P450 2C9 (AID 883; active = well fitted curve in the direction sought with a large enough effect; an effect the other way counts as inactive or inconclusive; also: % is scaled to controls: 0 for no effect and ±100 for the full control effect; nearly all actives have a fitted effect of over 60% in size). The conditions noted are these: recombinant CYP2C9, luciferin-H luminescence, 60 min; series mostly up to 11.4 µM. Put shortly: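 Human CYP2C9 (10nM) hydroxylated Luciferin-H (100uM, at its KM) to luciferin in 25mM KPO4. Compound was preincubated 10 min at 37C, then NADPH regeneration started a 60 min reaction at 37C. Luminescence was read after detection reagent, normalized to 57uM sulphaphenazole.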

For experiment [11], the target named is Cytochrome P450 3A4 (Homo sapiens) (UniProt P08684). The experiment is described as follows: qHTS Assay for Inhibitors and Substrates of Cytochrome P450 3A4 (AID 884; active = well fitted curve in the direction sought with a large enough effect; an effect the other way counts as inactive or inconclusive; also: potency is read from the fitted curve at half-maximal effect; nearly all actives have a fitted effect of over 50% in size). The conditions noted are these: recombinant CYP3A4, Luciferin-PPXE luminescence; series mostly up to 57.1 µM. In a few lines:
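Luminescent readout of luciferin produced by CYP3A4 (20 nM) dealkylation of Luciferin-PPXE, 25 uM (its KM). NADPH-driven reaction ran 60 min at RT after 10 min compound preincubation; data scaled to 57 uM ketoconazole as 100% inhibition.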

For experiment [12] the target is unchanged. The experiment is described as follows: qHTS Assay for Activators of Cytochrome P450 3A4 (AID 885; active = well fitted curve in the direction sought with a large enough effect; an effect the other way counts as inactive or inconclusive; also: nearly all actives have a fitted effect of over 65% in size). Conditions: recombinant CYP3A4, Luciferin-PPXE luminescence, 60 min; series mostly up to 11.4 µM. Put shortly:
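Luminescent readout of luciferin formed from 25 uM Luciferin-PPXE (KM level) by 20 nM CYP3A4 in 200 mM KPO4, with 60 min NADPH-driven reaction at room temperature after 10 min compound exposure. Ketoconazole (57 uM) defined 100% inhibition.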

Chain of Lysosomal acid glucosylceramidase (Homo sapiens) (P04062 whole entry, looked up): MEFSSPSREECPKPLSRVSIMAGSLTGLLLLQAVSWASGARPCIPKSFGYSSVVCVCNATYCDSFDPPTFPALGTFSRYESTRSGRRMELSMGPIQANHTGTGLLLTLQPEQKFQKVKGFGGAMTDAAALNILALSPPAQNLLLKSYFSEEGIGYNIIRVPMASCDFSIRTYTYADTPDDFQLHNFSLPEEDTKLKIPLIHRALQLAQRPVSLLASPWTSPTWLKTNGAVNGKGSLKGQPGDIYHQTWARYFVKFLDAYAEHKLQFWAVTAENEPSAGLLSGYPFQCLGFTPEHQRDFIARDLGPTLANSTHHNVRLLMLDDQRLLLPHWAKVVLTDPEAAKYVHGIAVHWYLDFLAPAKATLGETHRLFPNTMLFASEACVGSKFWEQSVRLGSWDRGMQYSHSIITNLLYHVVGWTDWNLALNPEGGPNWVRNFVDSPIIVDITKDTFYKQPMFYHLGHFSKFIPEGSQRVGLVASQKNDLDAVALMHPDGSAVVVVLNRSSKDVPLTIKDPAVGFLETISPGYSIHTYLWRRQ
Chain of Cytochrome P450 1A2 (Homo sapiens) (P05177 whole entry, looked up): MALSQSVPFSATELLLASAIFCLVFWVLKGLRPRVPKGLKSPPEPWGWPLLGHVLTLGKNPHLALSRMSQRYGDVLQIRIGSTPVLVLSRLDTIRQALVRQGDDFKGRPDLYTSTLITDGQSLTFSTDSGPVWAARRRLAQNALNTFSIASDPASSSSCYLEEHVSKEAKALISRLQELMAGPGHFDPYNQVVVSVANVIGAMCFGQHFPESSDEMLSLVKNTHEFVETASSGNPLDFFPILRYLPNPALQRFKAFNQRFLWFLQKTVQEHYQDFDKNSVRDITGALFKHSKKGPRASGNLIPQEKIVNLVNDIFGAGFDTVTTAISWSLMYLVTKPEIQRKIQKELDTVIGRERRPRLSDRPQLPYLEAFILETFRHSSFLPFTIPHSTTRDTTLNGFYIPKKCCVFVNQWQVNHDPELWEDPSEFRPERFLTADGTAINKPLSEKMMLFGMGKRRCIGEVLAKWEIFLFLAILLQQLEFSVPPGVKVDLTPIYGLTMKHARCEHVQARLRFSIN
Chain of Cytochrome P450 2C9 (Homo sapiens) (P11712 whole entry, looked up): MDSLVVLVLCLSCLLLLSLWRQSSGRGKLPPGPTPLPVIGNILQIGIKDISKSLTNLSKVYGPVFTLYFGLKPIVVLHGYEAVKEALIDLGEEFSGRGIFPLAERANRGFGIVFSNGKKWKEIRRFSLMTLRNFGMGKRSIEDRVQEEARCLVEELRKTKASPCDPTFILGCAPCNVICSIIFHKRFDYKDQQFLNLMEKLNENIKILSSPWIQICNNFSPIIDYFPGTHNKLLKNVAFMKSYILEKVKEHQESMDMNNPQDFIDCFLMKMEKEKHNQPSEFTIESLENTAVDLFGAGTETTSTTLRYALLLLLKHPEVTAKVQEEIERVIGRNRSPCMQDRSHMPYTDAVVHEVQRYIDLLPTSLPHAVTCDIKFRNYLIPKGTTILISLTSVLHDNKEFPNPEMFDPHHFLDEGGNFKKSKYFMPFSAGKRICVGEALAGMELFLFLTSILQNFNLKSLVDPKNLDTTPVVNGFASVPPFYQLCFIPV
Chain of Glucocorticoid receptor (Homo sapiens) (P04150 whole entry, looked up, the tested form may be a part): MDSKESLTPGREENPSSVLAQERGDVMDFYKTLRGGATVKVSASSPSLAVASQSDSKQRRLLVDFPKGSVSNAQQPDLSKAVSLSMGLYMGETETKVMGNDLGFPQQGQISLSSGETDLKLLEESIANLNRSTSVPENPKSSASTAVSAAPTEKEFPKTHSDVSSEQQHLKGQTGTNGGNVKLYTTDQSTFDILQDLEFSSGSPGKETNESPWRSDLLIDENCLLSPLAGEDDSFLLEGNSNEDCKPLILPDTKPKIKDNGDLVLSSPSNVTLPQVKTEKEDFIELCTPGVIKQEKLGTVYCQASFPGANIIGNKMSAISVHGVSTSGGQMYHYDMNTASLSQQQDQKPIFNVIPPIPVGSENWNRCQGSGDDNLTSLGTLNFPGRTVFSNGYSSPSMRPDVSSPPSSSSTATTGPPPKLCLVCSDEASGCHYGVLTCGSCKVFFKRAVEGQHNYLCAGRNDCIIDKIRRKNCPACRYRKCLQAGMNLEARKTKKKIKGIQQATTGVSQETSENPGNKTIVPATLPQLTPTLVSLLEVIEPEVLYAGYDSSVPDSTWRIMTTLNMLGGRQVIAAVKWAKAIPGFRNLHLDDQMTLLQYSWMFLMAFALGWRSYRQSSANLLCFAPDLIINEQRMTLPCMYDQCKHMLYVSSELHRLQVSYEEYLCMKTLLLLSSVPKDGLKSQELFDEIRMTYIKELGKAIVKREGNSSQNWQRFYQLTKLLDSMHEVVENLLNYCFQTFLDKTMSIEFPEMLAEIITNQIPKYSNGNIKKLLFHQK
Chain of 3',5'-cyclic-AMP phosphodiesterase 4B (Homo sapiens) (Q07343 whole entry, looked up): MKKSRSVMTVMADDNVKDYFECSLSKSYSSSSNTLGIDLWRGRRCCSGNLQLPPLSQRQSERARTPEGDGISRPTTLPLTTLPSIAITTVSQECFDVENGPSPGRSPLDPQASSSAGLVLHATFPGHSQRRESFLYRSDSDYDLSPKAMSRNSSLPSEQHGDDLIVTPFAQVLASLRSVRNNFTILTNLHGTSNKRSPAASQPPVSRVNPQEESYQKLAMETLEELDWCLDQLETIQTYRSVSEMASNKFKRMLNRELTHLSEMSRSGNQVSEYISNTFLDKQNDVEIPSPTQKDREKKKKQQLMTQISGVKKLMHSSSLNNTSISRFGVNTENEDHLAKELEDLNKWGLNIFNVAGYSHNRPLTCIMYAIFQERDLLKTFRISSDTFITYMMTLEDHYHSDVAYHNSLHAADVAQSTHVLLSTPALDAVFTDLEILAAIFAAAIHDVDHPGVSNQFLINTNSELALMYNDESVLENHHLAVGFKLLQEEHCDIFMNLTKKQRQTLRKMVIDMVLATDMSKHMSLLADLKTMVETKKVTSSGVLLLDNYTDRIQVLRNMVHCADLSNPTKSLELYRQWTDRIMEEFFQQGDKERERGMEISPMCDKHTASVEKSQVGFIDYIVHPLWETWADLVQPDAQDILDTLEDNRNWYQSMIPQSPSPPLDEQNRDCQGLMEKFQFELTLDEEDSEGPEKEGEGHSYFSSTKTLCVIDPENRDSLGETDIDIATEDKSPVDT
Chain of Cytochrome P450 3A4 (Homo sapiens) (P08684 whole entry, looked up): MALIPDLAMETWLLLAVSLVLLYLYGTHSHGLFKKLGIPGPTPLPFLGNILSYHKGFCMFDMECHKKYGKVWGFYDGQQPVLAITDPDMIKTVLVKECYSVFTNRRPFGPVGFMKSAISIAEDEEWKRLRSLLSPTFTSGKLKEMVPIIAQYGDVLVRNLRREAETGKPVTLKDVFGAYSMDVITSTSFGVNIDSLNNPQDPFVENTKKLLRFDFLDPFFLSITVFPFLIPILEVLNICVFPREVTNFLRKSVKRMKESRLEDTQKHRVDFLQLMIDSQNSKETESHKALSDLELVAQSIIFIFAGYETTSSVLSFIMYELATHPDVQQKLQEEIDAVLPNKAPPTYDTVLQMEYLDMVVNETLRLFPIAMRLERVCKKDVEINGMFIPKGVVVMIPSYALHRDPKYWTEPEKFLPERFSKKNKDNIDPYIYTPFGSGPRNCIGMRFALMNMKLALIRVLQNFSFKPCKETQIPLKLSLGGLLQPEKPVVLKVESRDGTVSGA

Turning to `O=C(O)c1cscc1Cc1cccs1`, the Potency in [1] is > 11.4 µM; in experiment [6] it was > 46 µM; in [7] it was > 9.22 µM. Moreover, the values for the activity change, negative = inhibition in experiment [2] and in experiment [4] were -0.132% and -2.63%, respectively. Further, the Potency result in [3], in [8], in [9] and in [10] was “inactive” in each case. The activity, negative = inhibition in experiment [5] is 5.79%.
Take `Cn1c(=O)c2[nH]c([C@@H]3CC(=O)C[C@H](c4nc5c([nH]4)c(=O)n(C)c(=O)n5C)N3)nc2n(C)c1=O`: the values for the Potency in experiment [1], in experiment [6] and in experiment [7] were > 11.4 µM, > 46 µM and > 9.22 µM, respectively. The activity change, negative = inhibition in experiment [2] was 3.07%; in experiment [3] it was -18.2% [at 2.29 µM]; in [4], 19%. Further, the activity, negative = inhibition in experiment [5] was 6.09%. Further, the Potency entry in [8] and in [9] was “inactive” each time.
With `N[C@@H](Cc1[nH]nc2ccccc12)C(=O)O`, the Potency in [1] is > 11.4 µM; in experiment [6], > 46 µM; in experiment [7], > 9.22 µM. In addition, the activity change, negative = inhibition is 5.54% in [2] and -12.5% in [4]. In addition, the Potency result in experiment [3], in experiment [8] and in experiment [9] was “inactive” throughout. Besides, the activity, negative = inhibition in experiment [5] was -0.642%.
Regarding `CCOc1ccccc1/C=C(\C#N)C(N)=O`, the Potency in experiment [1] is > 11.4 µM; in [3] it was 2 µM (active); in [6], > 46 µM; in [7] it was > 9.22 µM. The activity change, negative = inhibition in experiment [2] is 3.2%; in [4] it was -1.04%. In addition, the activity, negative = inhibition in [5] was 4.29%. Further, the Potency entry in [8], in experiment [9] and in [10] was “inactive” in each case.
`O=C(N/N=C\c1ccc2c(c1)CCC2)c1ccccc1O`: the Potency in [1] was > 11.4 µM; in experiment [3], 2 µM (active); in experiment [6] it was > 46 µM; in experiment [7], > 9.22 µM. The activity change, negative = inhibition is -5.97% in experiment [2] and 20.6% in [4]. In addition, in experiment [5], the activity, negative = inhibition was -2.26%. The Potency result in experiment [8], in experiment [9] and in experiment [10] was “inactive” each time.
Take `Fc1cccc(CSc2ncnc3c2ncn3[C@H]2CCCS2)c1`: the Potency in experiment [1] is > 11.4 µM; in experiment [3], 0.501 µM (active); in [6], > 46 µM; in [7] it was > 9.22 µM. Also, the activity change, negative = inhibition is -5.08% in [2] and -2.58% in experiment [4]. In addition, in experiment [5], the activity, negative = inhibition was 3.04%. Also, the Potency result in experiment [8] and in [9] was “inactive” in each case.
For the molecule `O=C(O)CSc1ncccc1[N+](=O)[O-]`, the Potency is > 11.4 µM in experiment [1], > 46 µM in experiment [6] and > 9.22 µM in experiment [7]. In addition, the activity change, negative = inhibition in experiment [2] is 6.57%; in experiment [4], 2.05%. The Potency entry in experiment [3], in [8] and in experiment [9] was “inactive” throughout. Moreover, the activity, negative = inhibition in [5] was 1.22%.
As to `Cc1c(Cl)c(S(N)(=O)=O)cc2c1=NC=NS=2(=O)O`, the Potency is > 11.4 µM in [1], > 46 µM in experiment [6] and > 9.22 µM in [7]. In addition, the activity change, negative = inhibition in experiment [2] is -1%; in experiment [3], -9.6% [at 2.29 µM]; in [4], 4.9%. The activity, negative = inhibition in experiment [5] was 1.77%. Further, the Potency result in [8], in [9] and in experiment [10] was “inactive” in each case.
Take `Nc1ncnc2c1nc(-c1ccccc1)n2[C@H]1O[C@@H](CO)[C@@H](O)[C@H]1O`: the Potency in experiment [1] is > 11.4 µM; in [6] it was > 46 µM; in experiment [7] it was > 9.22 µM. In addition, the activity change, negative = inhibition is -9.23% in experiment [2], -16.8% [at 2.29 µM] in experiment [3] and 6.55% in experiment [4]. Moreover, the activity, negative = inhibition in [5] is 1.65%. Moreover, the Potency entry in experiment [8] and in [9] was “inactive” each time.
On to `O=C(O)c1cc(=O)[nH]c(=S)[nH]1`, for which the Potency was > 11.4 µM in experiment [1], > 46 µM in [6] and > 9.22 µM in [7]. Further, the activity change, negative = inhibition is -9.52% in experiment [2], -10.7% [at 2.29 µM] in [3] and 5.67% in experiment [4]. Besides, in experiment [5], the activity, negative = inhibition is 6.7%. For the same molecule, the Potency result in [8] and in experiment [9] was “inactive” in each case.
Take `NCCNc1ncnc2ccc(Cl)cc12`: the Potency in experiment [1] is 11.7 µM; in [3], 1 µM (active); in [6] it was > 46 µM; in [7], > 9.22 µM. Also, the activity change, negative = inhibition in experiment [2] is 5.69%; in experiment [4], -9.27%. The activity, negative = inhibition in [5] was -14.9%. Also, the Potency result in [8] and in experiment [9] was “inactive” throughout.
For `O=C(Nc1cccc2ccccc12)c1ccccc1`, the Potency was > 11.4 µM in [1]; 3.98 µM (active) in experiment [3]; > 46 µM in experiment [6]; > 9.22 µM in experiment [7]; 3.16 µM (active) in experiment [11]. In addition, the activity change, negative = inhibition in [2] is -4.06%; in [4], -11.4%. For the same molecule, the activity, negative = inhibition in [5] was 3.33%. For the same molecule, the Potency entry in experiment [8], in [9], in [10] and in [12] was “inactive” each time.
As for `CC(=O)O[C@H]1CC[C@@]2(C)[C@@H](CC[C@H]3[C@H]2CC(=O)[C@@]2(C)[C@@H]3C[C@H]3CC(C)=CC(=O)[C@H]32)C1`, the Potency was > 11.4 µM in experiment [1], > 46 µM in experiment [6] and > 9.22 µM in experiment [7]. Besides, the activity change, negative = inhibition was 5.01% in experiment [2], -9% [at 2.29 µM] in [3] and 22% in [4]. In [5], the activity, negative = inhibition was -1.11%. For the same molecule, the Potency result in [8] and in [9] was “inactive” each time.
As to `Fc1cccc(F)c1C(Nc1nncs1)Nc1nncs1`, the Potency in [1] was > 11.4 µM; in experiment [6], > 46 µM; in [7], > 9.22 µM. Also, the values for the activity change, negative = inhibition in experiment [2], in [3] and in experiment [4] were 1.35%, 12.3% [at 2.29 µM] and 15.7%, respectively. Further, in experiment [5], the activity, negative = inhibition is 6.21%. In addition, the Potency entry in [8] and in [9] was “inactive” each time.
For the molecule `NCCSC[C@H](N)C(=O)O`, the Potency in experiment [1] was > 11.4 µM; in [6], > 46 µM; in experiment [7], > 9.22 µM. In addition, the activity change, negative = inhibition is -5.07% in experiment [2] and 6.39% in [4]. Further, the Potency result in experiment [3], in [8], in experiment [9] and in [10] was “inactive” each time. For the same molecule, in experiment [5], the activity, negative = inhibition is 6.75%.
